According to PubChem BioAssay (EPA / NIEHS):
Results filed as inconclusive are left out. Calls of active or inactive are those of the source. Rule for the calls: active = hit-call score of the fitted dose curve at least 0.9, where 1 is the maximum; inconclusive = response in the unintended direction; inactive = score below 0.9.

Target: human Serotonin, 5-Hydroxytryptamine Receptor 2A (5HT2A), HTR2A (gene 3356) (UniProt P28223)
Assay: NVS_GPCR_h5HT2A: NovaScreen (NVS) G Protein-Coupled Receptor Assay for human Serotonin, 5-Hydroxytryptamine Receptor 2A (5HT2A) (AID 2283249)
Outline: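 Radioligand displacement on human cortex tissue extract, counted by filtration and scintillation 1.5 h post-dosing. Initial single-concentration screen at 25 uM in duplicate, concentration series in follow-up; DMSO as baseline.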

human Serotonin, 5-Hydroxytryptamine Receptor 2A (5HT2A), HTR2A (gene 3356), sequence (P28223 whole entry, looked up): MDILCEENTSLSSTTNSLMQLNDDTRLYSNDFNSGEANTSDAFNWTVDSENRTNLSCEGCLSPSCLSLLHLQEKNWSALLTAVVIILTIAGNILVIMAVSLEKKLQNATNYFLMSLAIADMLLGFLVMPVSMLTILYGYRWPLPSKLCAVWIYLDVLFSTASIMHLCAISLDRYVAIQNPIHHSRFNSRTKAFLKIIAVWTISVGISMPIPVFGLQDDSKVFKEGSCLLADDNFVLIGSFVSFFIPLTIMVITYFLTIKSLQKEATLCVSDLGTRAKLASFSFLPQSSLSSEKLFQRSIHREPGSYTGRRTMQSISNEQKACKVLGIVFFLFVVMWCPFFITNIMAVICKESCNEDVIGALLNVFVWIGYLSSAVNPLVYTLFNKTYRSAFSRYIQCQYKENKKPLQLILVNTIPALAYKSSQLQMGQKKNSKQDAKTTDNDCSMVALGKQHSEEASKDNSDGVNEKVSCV

Row | SMILES | AC50 | outcome
1 | CC(=O)NC1(c2cccc(F)c2)CCN(CC[C@@]2(c3ccc(Cl)c(Cl)c3)CN(c3ccccc3)C(=O)CO2)CC1 | 1.9 µM (active) | 
2 | CCCOc1sc(C(=O)N2CCC(c3cc(CN)ccc3F)CC2)c(C)c1Br | 14.3 µM (active) | 
3 | CC(C)(C)c1cc(C(C)(C)C)c(O)c(C(C)(C)C)c1 |  | inactive
4 | O=c1c(-c2ccc(O)cc2)coc2cc(O)ccc12 |  | inactive
5 | CN1CCN(c2ccccc2/C=C2\SCCN(c3ccc(Cl)c(Cl)c3)C2=O)CC1 | 1.9 µM (active) | 

Test system: guinea pig Muscarinic, Peripheral (Mperiperal) Receptor, Non-selective Binding, gene 100379235
Assay: NVS_GPCR_gMPeripheral_NonSelective: NovaScreen (NVS) G Protein-Coupled Receptor Assay for guinea pig Muscarinic, Peripheral (Mperiperal) Receptor, Non-selective Binding (AID 2283250)
Outline: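 Screened in duplicate at 25 uM, hits retested in concentration series to 50 uM max, using bladder membrane radioligand displacement from guinea pig. Filtration and scintillation counting 1 h post-dose, fitted relative to DMSO.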

Row | SMILES | AC50 | outcome
6 | CC(=O)NC1(c2cccc(F)c2)CCN(CC[C@@]2(c3ccc(Cl)c(Cl)c3)CN(c3ccccc3)C(=O)CO2)CC1 | 20.8 µM (active) | 
7 | CCCOc1sc(C(=O)N2CCC(c3cc(CN)ccc3F)CC2)c(C)c1Br | 23.2 µM (active) | 
8 | CN1CCC[C@H]1c1cccnc1 |  | inactive
9 | CCN(CC)CCNc1ccc(CNC=O)c2sc3ccc(OC)cc3c(=O)c12 | 5.83 µM (active) | 
10 | CCCCCCCC(=O)O |  | inactive

Target: human Serotonin, 5-Hydroxytryptamine Receptor 5A (5HT5A), HTR5A (gene 3361) (UniProt P47898)
Assay: NVS_GPCR_h5HT5A: NovaScreen (NVS) G Protein-Coupled Receptor Assay for human Serotonin, 5-Hydroxytryptamine Receptor 5A (5HT5A) (AID 2283251)
Outline: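 Membranes from HEK293 cells, radioligand binding read by filtration and scintillation after 1 h. Single-concentration duplicate testing at 25 uM, then concentration-response for actives; positive-direction fitting relative to DMSO.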

human Serotonin, 5-Hydroxytryptamine Receptor 5A (5HT5A), HTR5A (gene 3361), sequence (P47898 whole entry, looked up): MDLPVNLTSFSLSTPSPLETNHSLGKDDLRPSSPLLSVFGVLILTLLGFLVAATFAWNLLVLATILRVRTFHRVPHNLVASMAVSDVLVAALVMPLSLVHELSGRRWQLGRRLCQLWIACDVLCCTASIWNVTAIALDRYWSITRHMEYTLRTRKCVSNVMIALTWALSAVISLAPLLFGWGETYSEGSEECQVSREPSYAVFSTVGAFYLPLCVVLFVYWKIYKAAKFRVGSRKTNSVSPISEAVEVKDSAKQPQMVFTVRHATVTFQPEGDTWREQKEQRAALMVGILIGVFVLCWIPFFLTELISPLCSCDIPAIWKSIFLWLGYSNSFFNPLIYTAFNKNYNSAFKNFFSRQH

Row | SMILES | AC50 | outcome
11 | CC(=O)NC1(c2cccc(F)c2)CCN(CC[C@@]2(c3ccc(Cl)c(Cl)c3)CN(c3ccccc3)C(=O)CO2)CC1 | 28.3 µM (active) | 
12 | CCCOc1sc(C(=O)N2CCC(c3cc(CN)ccc3F)CC2)c(C)c1Br | 15.1 µM (active) | 
13 | NC(=O)N(O)[C@@H]1C=C[C@H](Oc2cccc(Oc3ccc(F)cc3)c2)C1 | 14 µM (active) | 
14 | O=C(O)Cc1cc(I)c(Oc2cc(I)c(O)c(I)c2)c(I)c1 |  | inactive
15 | NC(=O)N1C(=O)C(C(=O)c2cc(Cl)cs2)c2cc(F)c(Cl)cc21 (configuration not stated) | 41.3 µM (active) | 
16 | CCCCCCCCCCCCc1ccccc1S(=O)(=O)O | 6.39 µM (active) | 
17 | CC[C@H](c1ccc(O)cc1)[C@@H](CC)c1ccc(O)cc1 | 1.69 µM (active) | 
18 | CCN(CC)CCNc1ccc(CNC=O)c2sc3ccc(OC)cc3c(=O)c12 | 4.96 µM (active) | 
19 | CCC(=C(c1ccc(O)cc1)c1ccc(OCCN(C)C)cc1)c1ccccc1 | 3.32 µM (active) | 
20 | CN1CCN(c2ccccc2/C=C2\SCCN(c3ccc(Cl)c(Cl)c3)C2=O)CC1 | 0.302 µM (active) | 
21 | Cc1oc(-c2ccccc2)nc1CCOc1ccc(C[C@H](Nc2ccccc2C(=O)c2ccccc2)C(=O)O)cc1 | 9.5 µM (active) | 

Target: guinea pig Opioid, Kappa 1 Receptor (OpiateK), OPRK1 (gene 100135587) (UniProt P41144)
Assay: NVS_GPCR_gOpiateK: NovaScreen (NVS) G Protein-Coupled Receptor Assay for guinea pig Opioid, Kappa 1 Receptor (OpiateK) (AID 2283252);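 note: radioligand displacement from kappa opioid receptor in guinea pig cerebellar membranes; active means reduced radioligand binding relative to DMSO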
Outline: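 Radioligand competition binding using guinea pig cerebellum membrane fraction; 2 h exposure; filter radiodetection. Single concentration 25 uM (duplicate), follow-up concentration-response for actives.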

guinea pig Opioid, Kappa 1 Receptor (OpiateK), OPRK1 (gene 100135587), sequence (P41144 whole entry, looked up): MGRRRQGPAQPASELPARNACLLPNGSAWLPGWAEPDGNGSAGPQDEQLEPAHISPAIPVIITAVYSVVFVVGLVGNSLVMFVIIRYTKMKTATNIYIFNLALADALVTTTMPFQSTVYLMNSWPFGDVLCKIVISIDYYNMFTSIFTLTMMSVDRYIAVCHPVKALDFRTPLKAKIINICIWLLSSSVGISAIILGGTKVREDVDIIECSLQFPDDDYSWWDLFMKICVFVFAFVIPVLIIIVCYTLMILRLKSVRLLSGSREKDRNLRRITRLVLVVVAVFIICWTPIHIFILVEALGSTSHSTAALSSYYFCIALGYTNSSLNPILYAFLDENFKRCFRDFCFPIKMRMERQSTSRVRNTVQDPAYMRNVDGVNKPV

Row | SMILES | AC50 | outcome
22 | CC(=O)NC1(c2cccc(F)c2)CCN(CC[C@@]2(c3ccc(Cl)c(Cl)c3)CN(c3ccccc3)C(=O)CO2)CC1 | 20.8 µM (active) | 
23 | CCCOc1sc(C(=O)N2CCC(c3cc(CN)ccc3F)CC2)c(C)c1Br |  | inactive
24 | CC[C@H](C)[C@@H](C(=O)O)n1sc2ccccc2c1=O | 12.7 µM (active) | 
25 | CCCCCCCCCCCCc1ccccc1S(=O)(=O)O |  | inactive
26 | CC[C@H](c1ccc(O)cc1)[C@@H](CC)c1ccc(O)cc1 |  | inactive
27 | CCN(CC)CCNc1ccc(CNC=O)c2sc3ccc(OC)cc3c(=O)c12 | 25 µM (active) | 
28 | CCCCCCCC(=O)O |  | inactive
29 | CN1CCN(c2ccccc2/C=C2\SCCN(c3ccc(Cl)c(Cl)c3)C2=O)CC1 | 3.39 µM (active) | 
30 | C#C[C@]1(O)CC[C@H]2[C@@H]3CCC4=CC(=O)CC[C@@H]4[C@H]3CC[C@@]21C |  | inactive

Target: human Serotonin, 5-Hydroxytryptamine Receptor 6 (5HT6), HTR6 (gene 3362) (UniProt P50406)
Assay: NVS_GPCR_h5HT6: NovaScreen (NVS) G Protein-Coupled Receptor Assay for human Serotonin, 5-Hydroxytryptamine Receptor 6 (5HT6) (AID 2283253)
Outline: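 Filter scintillation counting of radioligand displacement from HEK293-expressed 5HT6, 1 hour post-dose, with loss of signal relative to DMSO. Single 25 uM duplicates first, with concentration series for confirmation.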

human Serotonin, 5-Hydroxytryptamine Receptor 6 (5HT6), HTR6 (gene 3362), sequence (P50406 whole entry, looked up): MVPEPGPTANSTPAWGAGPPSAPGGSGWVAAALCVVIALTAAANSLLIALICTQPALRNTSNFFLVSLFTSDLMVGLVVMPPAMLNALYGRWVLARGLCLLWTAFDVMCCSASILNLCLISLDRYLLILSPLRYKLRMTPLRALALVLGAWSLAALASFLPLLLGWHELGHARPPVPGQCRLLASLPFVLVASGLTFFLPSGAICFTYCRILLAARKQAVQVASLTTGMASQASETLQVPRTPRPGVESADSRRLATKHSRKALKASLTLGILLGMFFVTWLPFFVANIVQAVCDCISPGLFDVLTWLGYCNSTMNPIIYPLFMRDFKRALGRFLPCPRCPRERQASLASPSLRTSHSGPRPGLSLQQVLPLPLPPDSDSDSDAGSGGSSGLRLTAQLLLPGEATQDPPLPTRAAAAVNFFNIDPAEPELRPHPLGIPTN

Row | SMILES | AC50
31 | CC(=O)NC1(c2cccc(F)c2)CCN(CC[C@@]2(c3ccc(Cl)c(Cl)c3)CN(c3ccccc3)C(=O)CO2)CC1 | 5.94 µM (active)
32 | CCCOc1sc(C(=O)N2CCC(c3cc(CN)ccc3F)CC2)c(C)c1Br | 8.41 µM (active)
33 | CCCCCCCCCCCCc1ccccc1S(=O)(=O)O | 31.9 µM (active)
34 | CCC(=C(c1ccc(O)cc1)c1ccc(OCCN(C)C)cc1)c1ccccc1 | 1.74 µM (active)
35 | CN1CCN(c2ccccc2/C=C2\SCCN(c3ccc(Cl)c(Cl)c3)C2=O)CC1 | 1.45 µM (active)

Target: human Adenosine A1 Receptor (AdoRA1), ADORA1 (gene 134) (UniProt P30542)
Assay: NVS_GPCR_hAdoRA1: NovaScreen (NVS) G Protein-Coupled Receptor Assay for human Adenosine A1 Receptor (AdoRA1) (AID 2283254)
Outline: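 Each chemical is first tested twice at 25 uM, actives later in dilution series, against a radioligand bound to human cortex membranes; after 1 h, filter-retained counts are compared with DMSO controls, lower signal indicating displacement.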

human Adenosine A1 Receptor (AdoRA1), ADORA1 (gene 134), sequence (P30542 whole entry, looked up): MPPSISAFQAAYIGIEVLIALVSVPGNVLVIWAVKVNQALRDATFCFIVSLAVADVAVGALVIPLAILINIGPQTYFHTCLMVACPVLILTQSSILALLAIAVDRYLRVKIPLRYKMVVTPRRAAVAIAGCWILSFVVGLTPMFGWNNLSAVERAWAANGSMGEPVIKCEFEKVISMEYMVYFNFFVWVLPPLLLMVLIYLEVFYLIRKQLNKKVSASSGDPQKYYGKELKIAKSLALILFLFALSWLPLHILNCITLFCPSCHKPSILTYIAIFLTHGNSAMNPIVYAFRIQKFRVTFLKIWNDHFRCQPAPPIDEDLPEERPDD

Row | SMILES | AC50 | outcome
36 | O=C(OCCOCCOC(=O)c1ccccc1)c1ccccc1 | 5.62 µM (active) | 
37 | CCCOc1sc(C(=O)N2CCC(c3cc(CN)ccc3F)CC2)c(C)c1Br | 17.2 µM (active) | 
38 | CCCOC(=O)c1ccc(O)cc1 | 11.8 µM (active) | 
39 | O=C(O)Cc1cc(I)c(Oc2cc(I)c(O)c(I)c2)c(I)c1 |  | inactive
40 | NC(=O)N1C(=O)C(C(=O)c2cc(Cl)cs2)c2cc(F)c(Cl)cc21 (configuration not stated) | 8.46 µM (active) | 
41 | CCCCCCCCCCCCc1ccccc1S(=O)(=O)O | 18.1 µM (active) | 
42 | CC[C@H](c1ccc(O)cc1)[C@@H](CC)c1ccc(O)cc1 | 8.65 µM (active) | 
43 | CCN(CC)CCNc1ccc(CNC=O)c2sc3ccc(OC)cc3c(=O)c12 | 3.34 µM (active) | 
44 | CCC(=C(c1ccc(O)cc1)c1ccc(OCCN(C)C)cc1)c1ccccc1 | 2.12 µM (active) | 
45 | CCCCCCCC(=O)O |  | inactive
46 | CC#C[C@]1(O)CC[C@H]2[C@@H]3CCC4=CC(=O)CCC4=C3[C@@H](c3ccc(N(C)C)cc3)C[C@@]21C |  | inactive
47 | Cc1oc(-c2ccccc2)nc1CCOc1ccc(C[C@H](Nc2ccccc2C(=O)c2ccccc2)C(=O)O)cc1 | 25 µM (active) | 
